Drawing on PubChem BioAssay, this text covers viability for eleven compounds.

A number with no mark means an inactive call. Calls of active or inactive are those of the source.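 Rule for the calls: active = normalized viability below 100% at a tested concentration; inactive = the rest.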

One assay is described as follows: ovarian cancer cell viability with rucaparib, profiling panel, oncology-focused library, rucaparib conditional (AID 1508598). The note with it: patient-derived ovarian cancer cells, CellTiter-Glo viability, 144 h; at 0.000305 µM; OCI-P5x cells; with rucaparib 20 µM; hits give low values; 100% = cells with rucaparib alone.
Take `CC1(C)CNc2cc(NC(=O)c3cccnc3NCc3ccncc3)ccc21`: the viability is 128%.
Same read-out and setting: next, `O=C(Nc1ccccc1-c1cn2c(CN3CCNCC3)csc2n1)c1cnc2ccccc2n1`: 123%; `Cc1cnc(NC(=O)Nc2cc(Br)c(C)cc2OC[C@@H]2CNCCO2)cn1`: 65.9% (active); `N#Cc1c(NC(=O)c2cccc3ccccc23)sc2c1CCCC2`: 96% (active).
Same read-out and setting: next, `COc1ccc(-c2ccc3c(N4CCOC[C@@H]4C)nc(N4CCOC[C@@H]4C)nc3n2)cc1CO`: 87.2% (active); `Nc1nc(Nc2ccc(S(N)(=O)=O)cc2)nn1C(=O)c1c(F)cccc1F`: 89.3% (active); `Cc1ccc(F)c(NC(=O)Nc2ccc(-c3cccc4[nH]nc(N)c34)cc2)c1`: 85.4% (active).
`COc1ccc(-c2ccc3c(N4CCOCC4)nc(N4C[C@@H](C)O[C@@H](C)C4)nc3n2)cc1CO`: the viability was 105%.
With `N#CCNC(=O)c1ccc(-c2ccnc(Nc3ccc(N4CCOCC4)cc3)n2)cc1`, the viability is 105%.
The same measure, in the same setting: as for `COC(=O)c1ccc2c(C(=Nc3ccc(N(C)C(=O)CN4CCN(C)CC4)cc3)c3ccccc3)c(O)[nH]c2c1`, the figure is 103%; as for `COc1cc2nccc(Oc3ccc(NC(=O)Nc4cc(C)on4)c(Cl)c3)c2cc1OC`, 104%.

Still in this assay, the particulars now being: patient-derived ovarian cancer cells, CellTiter-Glo viability, 144 h; at 0.000305 µM; OCI-P5x cells; without rucaparib; hits give low values.
With `CC1(C)CNc2cc(NC(=O)c3cccnc3NCc3ccncc3)ccc21`, the viability was 103%.
Still for that read-out and setting: as for `O=C(Nc1ccccc1-c1cn2c(CN3CCNCC3)csc2n1)c1cnc2ccccc2n1`, the figure is 115%; as for `Cc1cnc(NC(=O)Nc2cc(Br)c(C)cc2OC[C@@H]2CNCCO2)cn1`, 19.8% (active); as for `N#Cc1c(NC(=O)c2cccc3ccccc23)sc2c1CCCC2`, 102%.
`COc1ccc(-c2ccc3c(N4CCOC[C@@H]4C)nc(N4CCOC[C@@H]4C)nc3n2)cc1CO`: the viability was 93% (active).
Same read-out and setting: as for `Nc1nc(Nc2ccc(S(N)(=O)=O)cc2)nn1C(=O)c1c(F)cccc1F`, the figure is 84.9% (active); as for `Cc1ccc(F)c(NC(=O)Nc2ccc(-c3cccc4[nH]nc(N)c34)cc2)c1`, 19.5% (active); as for `COc1ccc(-c2ccc3c(N4CCOCC4)nc(N4C[C@@H](C)O[C@@H](C)C4)nc3n2)cc1CO`, 112%.
The same measure, in the same setting: as for `N#CCNC(=O)c1ccc(-c2ccnc(Nc3ccc(N4CCOCC4)cc3)n2)cc1`, the figure is 104%.
On the same count and under the same terms, next, `COC(=O)c1ccc2c(C(=Nc3ccc(N(C)C(=O)CN4CCN(C)CC4)cc3)c3ccccc3)c(O)[nH]c2c1`: 111%.
As for `COc1cc2nccc(Oc3ccc(NC(=O)Nc4cc(C)on4)c(Cl)c3)c2cc1OC`, the viability was 96.5% (active).

Staying with this assay, now noted: patient-derived ovarian cancer cells, CellTiter-Glo viability, 144 h; at 0.00122 µM; OCI-C5x cells; with rucaparib 10 µM; hits give low values; 100% = cells with rucaparib alone.
`CC1(C)CNc2cc(NC(=O)c3cccnc3NCc3ccncc3)ccc21`: the viability was 114%.
As to `O=C(Nc1ccccc1-c1cn2c(CN3CCNCC3)csc2n1)c1cnc2ccccc2n1`, the viability was 101%.
`Cc1cnc(NC(=O)Nc2cc(Br)c(C)cc2OC[C@@H]2CNCCO2)cn1`: the viability is 84.2% (active).
Same read-out and setting: next, `N#Cc1c(NC(=O)c2cccc3ccccc23)sc2c1CCCC2`: 129%.
Same read-out and setting: next, `COc1ccc(-c2ccc3c(N4CCOC[C@@H]4C)nc(N4CCOC[C@@H]4C)nc3n2)cc1CO`: 122%; `Nc1nc(Nc2ccc(S(N)(=O)=O)cc2)nn1C(=O)c1c(F)cccc1F`: 96.6% (active); `Cc1ccc(F)c(NC(=O)Nc2ccc(-c3cccc4[nH]nc(N)c34)cc2)c1`: 108%.
On the same count and under the same terms, next, `COc1ccc(-c2ccc3c(N4CCOCC4)nc(N4C[C@@H](C)O[C@@H](C)C4)nc3n2)cc1CO`: 113%.
For the compound `N#CCNC(=O)c1ccc(-c2ccnc(Nc3ccc(N4CCOCC4)cc3)n2)cc1`, the viability is 103%.
Same read-out and setting: next, `COC(=O)c1ccc2c(C(=Nc3ccc(N(C)C(=O)CN4CCN(C)CC4)cc3)c3ccccc3)c(O)[nH]c2c1`: 107%; `COc1cc2nccc(Oc3ccc(NC(=O)Nc4cc(C)on4)c(Cl)c3)c2cc1OC`: 109%.

Staying with this assay, now noted: patient-derived ovarian cancer cells, CellTiter-Glo viability, 144 h; at 0.00122 µM; OCI-C5x cells; without rucaparib; hits give low values.
For the compound `CC1(C)CNc2cc(NC(=O)c3cccnc3NCc3ccncc3)ccc21`, the viability is 128%.
The same measure, in the same setting: next, `O=C(Nc1ccccc1-c1cn2c(CN3CCNCC3)csc2n1)c1cnc2ccccc2n1`: 106%; `Cc1cnc(NC(=O)Nc2cc(Br)c(C)cc2OC[C@@H]2CNCCO2)cn1`: 88.9% (active); `N#Cc1c(NC(=O)c2cccc3ccccc23)sc2c1CCCC2`: 120%.
For the compound `COc1ccc(-c2ccc3c(N4CCOC[C@@H]4C)nc(N4CCOC[C@@H]4C)nc3n2)cc1CO`, the viability was 105%.
On the same count and under the same terms, as for `Nc1nc(Nc2ccc(S(N)(=O)=O)cc2)nn1C(=O)c1c(F)cccc1F`, the figure is 96.5% (active); as for `Cc1ccc(F)c(NC(=O)Nc2ccc(-c3cccc4[nH]nc(N)c34)cc2)c1`, 112%; as for `COc1ccc(-c2ccc3c(N4CCOCC4)nc(N4C[C@@H](C)O[C@@H](C)C4)nc3n2)cc1CO`, 119%.
As to `N#CCNC(=O)c1ccc(-c2ccnc(Nc3ccc(N4CCOCC4)cc3)n2)cc1`, the viability was 108%.
Regarding `COC(=O)c1ccc2c(C(=Nc3ccc(N(C)C(=O)CN4CCN(C)CC4)cc3)c3ccccc3)c(O)[nH]c2c1`, the viability is 128%.
The same measure, in the same setting: next, `COc1cc2nccc(Oc3ccc(NC(=O)Nc4cc(C)on4)c(Cl)c3)c2cc1OC`: 100% (active).
